Screens (PubChem)
CYP2C19 inhib: blocks human cytochrome P450 2C19; P33261; CYP2C19 Supersomes, luciferin-H EGE luminescence, 30 min; inhibition, % at 5 µM; actives 21% (n = 96,000); AID 778;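 active = CYP2C19 inhibition above a set limit at 5 µM in the primary screen, cut at about 50% in these data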;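 also: plate controls were negative control wells for no effect and 2.5 mM tranylcypromine positive control for full effect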
sEH activator: activators of human soluble epoxide hydrolase; P34913; purified human sEH enzymatic activity, activator screen; activation, % at 2 µM; actives 0.04% (n = 91,000); AID 717; in the data active = activation above about 37%
Target sequence (P34913 whole entry, looked up): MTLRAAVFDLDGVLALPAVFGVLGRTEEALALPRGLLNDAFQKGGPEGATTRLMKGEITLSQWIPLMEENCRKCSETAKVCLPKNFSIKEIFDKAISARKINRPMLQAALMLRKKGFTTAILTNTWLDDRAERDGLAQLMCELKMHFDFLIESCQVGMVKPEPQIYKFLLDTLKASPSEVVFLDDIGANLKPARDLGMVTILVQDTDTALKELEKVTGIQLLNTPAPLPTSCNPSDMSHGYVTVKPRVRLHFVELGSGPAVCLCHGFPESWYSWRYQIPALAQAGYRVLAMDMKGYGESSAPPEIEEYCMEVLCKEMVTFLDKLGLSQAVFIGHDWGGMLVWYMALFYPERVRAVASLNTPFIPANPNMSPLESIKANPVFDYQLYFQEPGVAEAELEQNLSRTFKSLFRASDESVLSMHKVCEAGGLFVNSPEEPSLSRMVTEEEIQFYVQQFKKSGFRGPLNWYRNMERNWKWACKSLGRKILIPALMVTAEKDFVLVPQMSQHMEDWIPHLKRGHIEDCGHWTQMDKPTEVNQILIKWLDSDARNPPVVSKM
sEH inh: inhibitors of human soluble epoxide hydrolase | AID 707 | recombinant human sEH enzymatic activity assay | inhibition, % at 2 µM | actives 0.34% (n = 91,000) | P34913; in the data active = inhibition above about 80%
CYP2C9 inh: human CYP2C9 inhibition; P11712; CYP2C9 Supersomes, luciferin-H conversion, luminescence; inhibition, % at 5 µM; actives 20% (n = 96,000); AID 777;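 active = blocking of liver enzyme CYP2C9 beyond about 50% at 5 µM, limit read from the data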
CYP2C19 act: cytochrome P450 2C19 (human) activation | recombinant CYP2C19, luciferin-H EGE luminescence; hits give high values; 0 = fully inhibited enzyme, 1 = untreated enzyme | activation factor at 5 µM | 96,000 tested, under 10 active | AID 1025;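 active = activation factor of at least 2 at 5 µM in the primary screen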;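 also: 0 = wells with 2.5 mM tranylcypromine and 1 = vehicle-only wells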
CYP2C9 activ: CYP2C9 (human) activation; P11712; recombinant CYP2C9, luciferin-H conversion, luminescence; hits give high values; factor 1 = untreated enzyme, 0 = blocked; activation factor at 5 µM; actives 1.4% (n = 96,000); AID 1024;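 active = activation factor of 2 or more for CYP2C9 at a 5 µM dose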;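 also: 0 = sulfaphenazole-blocked wells and 1 = vehicle-only wells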
* marks the source's active call; other numbers are inactive results; x = no result given. The list is not random: actives were taken first. Their share in the collection is about 27%.

SMILES	CYP2C19 inhib	sEH activator	sEH inh	CYP2C9 inh	CYP2C19 act	CYP2C9 activ
CC(C)(C)c1ccc(C(=O)N2CCC(C(=O)NCc3ccco3)CC2)cc1	x	-9	10	x	x	x
Cc1cc(C)cc(NC(=O)CSc2nc3c(c(=O)n2C)SC(C)C3)c1 (stereo not drawn)	1	x	x	18	1	0.8
Cc1nccn1-c1ncnc2sc3c(c12)CCCC3	22	6	-6	5	0.8	0.9
COc1ccc(C(=O)NCc2n[nH]c(=S)n2-c2ccccc2)cc1OC	21	7	-7	12	0.8	0.9
Cc1nc(NC(=O)c2cc3c(C)nn(-c4ccccc4)c3s2)sc1C(=O)Nc1ccccc1	38	2	-3	59*	0.6	0.4
Cc1ccccc1CN1CCN(S(=O)(=O)c2ccc(F)cc2)CC1	x	-13	17	x	x	x
CCSc1nnc(Cc2cc(=O)[nH]c(=O)[nH]2)n1-c1cc(C)ccc1C	-15	3	-4	-9	1.1	1.1
CCCCN(C)C(=O)CSc1nc(NCc2ccc(OC)cc2)c2ccccc2n1	54*	2	1	44	0.5	0.6
Cc1ccc(NC(=O)CC2SC3=NCCCN3C2=O)c(C)c1 (stereo not drawn)	-1	3	-2	-19	1	1.2
Cc1ccn2cc(-c3ccc(S(=O)(=O)N4CCOCC4)cc3)nc2c1	6	x	x	15	0.9	0.8
CCc1ccc(NCCC(=O)c2ccc(Br)cc2)cc1	86*	0	-2	50*	0.1	0.5
Cc1ccc(NC(=O)N/C=C/c2ccco2)c(C)c1	76*	-29	31	61*	0.2	0.4
Cn1c(CNc2cccc(Cl)c2)nnc1SCC(=O)OC1CCCCC1	79*	6	-9	81*	0.2	0.2
COc1ccc(NC(=O)c2ccccn2)cc1	26	-1	4	20	0.7	0.8
CC(C(=O)OCn1nnc2ccccc2c1=O)N1C(=O)c2ccccc2C1=O (stereo not drawn)	-7	3	0	-7	1.1	1.1
COc1ccc(C)cc1S(=O)(=O)N(C)CC(=O)NCc1ccco1	27	9	-7	51*	0.7	0.5
CC(Oc1ccc(Cl)cc1Cl)C(=O)NC1=NN(c2ccccc2)C(=O)C1 (stereo not drawn)	32	10	-6	53*	0.7	0.5
Nn1c(COc2cccc(Br)c2)nnc1SCC(=O)N1CCc2ccccc2C1	52*	x	x	4	0.5	1
CCOC(=O)Cc1c(C)nc2c(-c3ccc(OC)cc3)c(C)nn2c1C	18	4	-2	40	0.8	0.6
CC[n+]1c(P(=O)([O-])c2ccccc2)[nH]c2ccccc21	-16	-7	6	-14	1.2	1.1
CCC1CCCCN1Cc1cc(OC)c(O)c([N+](=O)[O-])c1 (stereo not drawn)	-10	-6	7	-7	1.1	1.1
Cc1cc(Cl)ccc1OCc1n[nH]c(=S)n1C1CCCCC1	81*	-36	38	96*	0.2	0
CCCCC(=O)NCCNC(=O)c1cc(OCC(F)(F)F)ccc1OCC(F)(F)F	12	10	-9	25	0.9	0.7
Cc1ccc(Cl)cc1N1CCN(C(=O)COc2ccc(S(=O)(=O)NC(C)C)cc2)CC1	37	x	x	49	0.6	0.5
CC(C)CCNC(=O)CCS(=O)(=O)c1cccc2nonc12	55*	x	x	-34	0.4	1.3
SMILES	CYP2C19 inhib	sEH activator	sEH inh	CYP2C9 inh	CYP2C19 act	CYP2C9 activ
O=C(C1CCC(CNS(=O)(=O)c2cccc3cccnc23)CC1)N1CCc2ccccc21 (stereo not drawn)	80*	4	-7	12	0.2	0.9
COc1ccc(CN(C(=O)c2ccco2)c2ccc(C)cc2)cc1OC	65*	-1	2	63*	0.3	0.4
COc1cc(C)c(CNc2cccc(C)c2)cc1C	93*	1	-4	71*	0.1	0.3
CCOC(=O)Cn1c(=O)oc2cc(S(=O)(=O)Nc3ccc(F)cc3)ccc21	38	-7	6	58*	0.6	0.4
CCSc1nnc(-c2ccc(S(=O)(=O)NCc3cccs3)cc2)o1	13	2	-4	70*	0.9	0.3
CCOC(=O)c1c(C)n(-c2ccc(C)cc2)c2c(C(C(C)=O)C(=O)O)c(Br)c(O)c(O)c12 (stereo not drawn)	-4	7	-5	-2	1	1
Cn1ncc(Cl)c1C(=O)Nc1ccc(Cl)cn1	x	-3	0	x	x	x
CCn1c(=O)c2cc(S(=O)(=O)NCc3ccccc3)ccc2n(CC)c1=O	16	10	-4	13	0.8	0.9
CC(C)=CC(=O)OCC(=O)Nc1nc(C)c(Cl)cc1Cl	83*	x	x	42	0.2	0.6
COc1ccc(OC)c(C(O)c2nc3ccccc3n2C(C)C)c1 (stereo not drawn)	74*	2	2	37	0.3	0.6
COc1ccc(C2C(C#N)=C(C)NC3=C2C(=O)CC(C)(C)C3)cc1 (stereo not drawn)	36	-12	11	66*	0.6	0.3
O=c1cc(CO)occ1OCc1cccc(F)c1	26	3	-4	-20	0.7	1.2
COc1cc(C)ccc1OCCCOc1cc(C)ccc1Cl	x	8	-5	x	x	x
NC(=O)/C(=N\OC(=O)c1ccco1)c1nc(-c2ccc(Br)cc2)cs1	-2	-13	14	7	1	0.9
Cc1cccc(-n2ccnc2SCC(=O)Nc2cc(C)on2)c1	25	6	-9	16	0.8	0.8
COC(=O)c1[nH]c2ccc(F)cc2c1NS(=O)(=O)c1ccc(OC)cc1OC	56*	-8	8	42	0.4	0.6
O=C1CS/C(=C\S(=O)(=O)c2ccc(Cl)cc2)N1	26	12	-14	57*	0.7	0.4
Cc1onc(-c2ccccc2)c1C(=O)NCCc1ccc(S(N)(=O)=O)cc1	6	-4	5	-2	0.9	1
CSCC[C@H](NC(=O)OC(C)(C)C)c1nnc(SCc2ccccc2)o1	79*	-6	6	60*	0.2	0.4
CCOC(=O)C1=C(C)NC(SC(C)=O)=NC1c1ccc(OC(C)=O)c(OC)c1 (stereo not drawn)	90*	10	-9	62*	0.1	0.4
CCOc1ccc2nc(NCCNC(=O)C3CC3)c(C)cc2c1	56*	x	x	52*	0.4	0.5
COc1ccc(-n2cnnc2SCC(=O)NC2CCS(=O)(=O)C2)cc1 (stereo not drawn)	-18	-12	10	-23	1.2	1.2
O=C(CCc1ccccc1)Nc1cccc(NC(=O)CCc2ccccc2)c1	45	23	-26	88*	0.5	0.1
Cc1occc1-c1nnc(SCC(=O)N(C)CCC#N)n1N	6	-2	3	4	0.9	1
CCCC(=O)n1nc(-c2ccccc2)nc1SC	x	3	1	x	x	x
CC(C)CC(=O)Nc1ccc(C(=O)COc2ccc(-c3nnco3)cc2)cc1	72*	-12	12	93*	0.3	0.1
